Reference: the supplement of paper PMC10849652
The full data set covers some 8,800 targets. This sample favours those with a hit. About 0.5% of all pairs of compound and target were hits. A number with no mark means an inactive call.

Legend:
Assay in all cases: log2 fold change, soluble protein after heating vs DMSO (PISA); higher = thermal stabilisation; K562 lysate, 10 uM; active = over 0.2 and 3.5 SD of the protein, either way, in both replicates (recomputed)
[1] = compound: C#Cc1cccc(Nc2ncnc3cc(OCCOC)c(OCCOC)cc23)c1 [erlotinib]
Method in brief: (§1)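 Soluble protein was defined as the supernatant remaining after 21,000xg for 90 min, following pooling of heated aliquots and adjustment to 0.5% NP-40 at 4°C. Before that, crude K562 extract at 1 mg/mL protein in PBS pH 7.4 with 1 mM MgCl2 was treated with 10 μM compound for 30 min and heated for 3 min across 48°C-58°C. Quantification used TMTpro 16plex LC-MS/MS with channel sums equalised, and values are log-two fold changes in thermal stability relative to solvent controls from duplicates.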

[2] = compound: C/C(=N\NC(=O)C1=CC(=CC=C1)S(=O)(=O)N2CCOCC2)/C3=C(C=CC(=C3)Cl)O
Method in brief: as §1

[3] = compound: C1=CC(=CC=C1C2=NC3=C(N2)C=C(C=C3)C(=O)N)OC4=CC=C(C=C4)Cl
Method in brief: as §1

[4] = compound: C1=CC2=C(C=CC(=C2)/C=C\3/C(=O)NC(=NCC4=CC=CS4)S3)N=C1
Method in brief: as §1

[5] = compound: C1=CC2=NC=CN=C2C=C1/C=C/3\C(=O)NC(=O)S3
Method in brief: as §1

[6] = compound: C1=CC=C(C=C1)C2=NC(=C(N2)C3=CC=NC=C3)C4=CC(=C(C=C4)Cl)O
Method in brief: as §1

[7] = compound: C1=CC=C2C(=C1)C3=NNC4=CC=CC(=C43)C2=O
Method in brief: as §1

[8] = compound: C1CCN(C1)C(=O)NC2=CC=CC(=C2)NC3=NC=C(C(=N3)NCCC4=CN=CN4)Br
Method in brief: as §1

[9] = compound: C1CN(CCC1(CC2=CC=C(C=C2)Cl)N)C3=NC=NC4=C3C=CN4
Method in brief: as §1

[10] = compound: C1COCCN1CCN2C3=CC=CC=C3N=C2NC(=O)C4=CC(=CC=C4)[N+](=O)[O-] [IRAK-1-4 Inhibitor I]
Method in brief: as §1

Sequence of UniProt P46734 (P46734 whole entry, looked up): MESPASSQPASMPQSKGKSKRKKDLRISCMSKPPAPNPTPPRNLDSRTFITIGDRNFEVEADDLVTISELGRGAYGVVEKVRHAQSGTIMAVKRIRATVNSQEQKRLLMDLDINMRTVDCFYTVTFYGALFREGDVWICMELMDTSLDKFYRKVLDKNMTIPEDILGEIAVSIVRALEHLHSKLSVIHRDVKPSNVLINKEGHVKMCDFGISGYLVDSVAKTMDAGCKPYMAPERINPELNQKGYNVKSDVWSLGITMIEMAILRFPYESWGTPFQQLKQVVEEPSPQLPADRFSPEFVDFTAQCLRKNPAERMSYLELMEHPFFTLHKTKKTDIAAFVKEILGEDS
Sequence of UniProt P52732 (P52732 whole entry, looked up): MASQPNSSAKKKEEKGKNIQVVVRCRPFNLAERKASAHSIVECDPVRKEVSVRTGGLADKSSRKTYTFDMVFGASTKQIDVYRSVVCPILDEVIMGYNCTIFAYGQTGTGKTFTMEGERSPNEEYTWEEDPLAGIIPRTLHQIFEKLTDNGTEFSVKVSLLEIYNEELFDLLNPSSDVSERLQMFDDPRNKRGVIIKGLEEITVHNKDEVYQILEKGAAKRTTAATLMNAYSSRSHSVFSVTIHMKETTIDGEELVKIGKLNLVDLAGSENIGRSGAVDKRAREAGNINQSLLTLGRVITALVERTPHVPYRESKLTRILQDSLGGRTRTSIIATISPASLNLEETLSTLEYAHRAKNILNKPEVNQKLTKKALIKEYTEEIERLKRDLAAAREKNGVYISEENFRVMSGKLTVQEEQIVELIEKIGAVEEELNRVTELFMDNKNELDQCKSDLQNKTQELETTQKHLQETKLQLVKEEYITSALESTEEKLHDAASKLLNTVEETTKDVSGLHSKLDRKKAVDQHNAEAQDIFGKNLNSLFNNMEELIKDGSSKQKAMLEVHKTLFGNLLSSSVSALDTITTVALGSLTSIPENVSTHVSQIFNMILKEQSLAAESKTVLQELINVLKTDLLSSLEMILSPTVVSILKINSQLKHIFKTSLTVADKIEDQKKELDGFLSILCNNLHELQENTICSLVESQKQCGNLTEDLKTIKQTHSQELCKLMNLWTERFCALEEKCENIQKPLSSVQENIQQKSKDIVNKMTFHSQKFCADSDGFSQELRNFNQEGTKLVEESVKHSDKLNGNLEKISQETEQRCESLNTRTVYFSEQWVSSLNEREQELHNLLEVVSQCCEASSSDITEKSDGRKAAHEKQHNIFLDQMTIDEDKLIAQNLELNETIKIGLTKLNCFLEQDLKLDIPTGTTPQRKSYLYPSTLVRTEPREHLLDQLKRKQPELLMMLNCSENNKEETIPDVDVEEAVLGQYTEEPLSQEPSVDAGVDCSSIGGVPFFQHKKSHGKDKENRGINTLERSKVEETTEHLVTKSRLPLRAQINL
Sequence of UniProt Q08380 (Q08380 whole entry, looked up): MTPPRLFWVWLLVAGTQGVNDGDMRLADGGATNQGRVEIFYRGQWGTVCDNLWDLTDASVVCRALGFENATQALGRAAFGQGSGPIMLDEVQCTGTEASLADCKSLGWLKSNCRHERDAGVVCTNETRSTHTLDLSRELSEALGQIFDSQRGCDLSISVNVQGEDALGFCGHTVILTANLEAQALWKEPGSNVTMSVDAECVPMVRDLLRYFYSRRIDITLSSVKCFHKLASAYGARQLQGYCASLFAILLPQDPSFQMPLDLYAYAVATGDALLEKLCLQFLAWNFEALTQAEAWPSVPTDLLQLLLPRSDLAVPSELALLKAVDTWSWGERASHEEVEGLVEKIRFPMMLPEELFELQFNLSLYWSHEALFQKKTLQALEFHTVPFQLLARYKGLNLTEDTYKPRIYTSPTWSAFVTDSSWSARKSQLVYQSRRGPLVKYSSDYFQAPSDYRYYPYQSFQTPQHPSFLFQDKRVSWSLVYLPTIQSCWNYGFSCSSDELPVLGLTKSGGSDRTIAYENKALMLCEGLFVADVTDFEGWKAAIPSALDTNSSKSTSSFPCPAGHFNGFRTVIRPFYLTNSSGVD
Sequence of UniProt O14782 (O14782 whole entry, looked up): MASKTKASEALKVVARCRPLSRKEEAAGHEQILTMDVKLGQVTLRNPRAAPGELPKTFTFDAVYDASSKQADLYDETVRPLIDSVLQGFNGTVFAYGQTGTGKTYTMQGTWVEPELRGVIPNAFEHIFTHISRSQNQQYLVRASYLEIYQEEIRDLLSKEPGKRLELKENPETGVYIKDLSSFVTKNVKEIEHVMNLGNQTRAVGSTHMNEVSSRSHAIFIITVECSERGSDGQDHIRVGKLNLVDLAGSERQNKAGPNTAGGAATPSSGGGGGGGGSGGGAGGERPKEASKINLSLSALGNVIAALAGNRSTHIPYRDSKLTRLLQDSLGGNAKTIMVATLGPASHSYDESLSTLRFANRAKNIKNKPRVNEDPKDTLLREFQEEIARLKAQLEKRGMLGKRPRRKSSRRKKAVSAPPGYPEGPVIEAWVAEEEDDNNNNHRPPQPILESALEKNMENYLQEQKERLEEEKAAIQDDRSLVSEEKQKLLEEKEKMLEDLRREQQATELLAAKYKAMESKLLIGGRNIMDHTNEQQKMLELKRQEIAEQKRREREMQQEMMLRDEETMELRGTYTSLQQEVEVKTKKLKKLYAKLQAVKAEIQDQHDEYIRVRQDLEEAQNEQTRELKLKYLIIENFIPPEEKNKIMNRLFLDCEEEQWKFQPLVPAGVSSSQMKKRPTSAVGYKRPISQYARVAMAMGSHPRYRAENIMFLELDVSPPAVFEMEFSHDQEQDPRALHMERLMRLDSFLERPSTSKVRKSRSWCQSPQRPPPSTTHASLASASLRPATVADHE
Sequence of UniProt O95382 (O95382 whole entry, looked up): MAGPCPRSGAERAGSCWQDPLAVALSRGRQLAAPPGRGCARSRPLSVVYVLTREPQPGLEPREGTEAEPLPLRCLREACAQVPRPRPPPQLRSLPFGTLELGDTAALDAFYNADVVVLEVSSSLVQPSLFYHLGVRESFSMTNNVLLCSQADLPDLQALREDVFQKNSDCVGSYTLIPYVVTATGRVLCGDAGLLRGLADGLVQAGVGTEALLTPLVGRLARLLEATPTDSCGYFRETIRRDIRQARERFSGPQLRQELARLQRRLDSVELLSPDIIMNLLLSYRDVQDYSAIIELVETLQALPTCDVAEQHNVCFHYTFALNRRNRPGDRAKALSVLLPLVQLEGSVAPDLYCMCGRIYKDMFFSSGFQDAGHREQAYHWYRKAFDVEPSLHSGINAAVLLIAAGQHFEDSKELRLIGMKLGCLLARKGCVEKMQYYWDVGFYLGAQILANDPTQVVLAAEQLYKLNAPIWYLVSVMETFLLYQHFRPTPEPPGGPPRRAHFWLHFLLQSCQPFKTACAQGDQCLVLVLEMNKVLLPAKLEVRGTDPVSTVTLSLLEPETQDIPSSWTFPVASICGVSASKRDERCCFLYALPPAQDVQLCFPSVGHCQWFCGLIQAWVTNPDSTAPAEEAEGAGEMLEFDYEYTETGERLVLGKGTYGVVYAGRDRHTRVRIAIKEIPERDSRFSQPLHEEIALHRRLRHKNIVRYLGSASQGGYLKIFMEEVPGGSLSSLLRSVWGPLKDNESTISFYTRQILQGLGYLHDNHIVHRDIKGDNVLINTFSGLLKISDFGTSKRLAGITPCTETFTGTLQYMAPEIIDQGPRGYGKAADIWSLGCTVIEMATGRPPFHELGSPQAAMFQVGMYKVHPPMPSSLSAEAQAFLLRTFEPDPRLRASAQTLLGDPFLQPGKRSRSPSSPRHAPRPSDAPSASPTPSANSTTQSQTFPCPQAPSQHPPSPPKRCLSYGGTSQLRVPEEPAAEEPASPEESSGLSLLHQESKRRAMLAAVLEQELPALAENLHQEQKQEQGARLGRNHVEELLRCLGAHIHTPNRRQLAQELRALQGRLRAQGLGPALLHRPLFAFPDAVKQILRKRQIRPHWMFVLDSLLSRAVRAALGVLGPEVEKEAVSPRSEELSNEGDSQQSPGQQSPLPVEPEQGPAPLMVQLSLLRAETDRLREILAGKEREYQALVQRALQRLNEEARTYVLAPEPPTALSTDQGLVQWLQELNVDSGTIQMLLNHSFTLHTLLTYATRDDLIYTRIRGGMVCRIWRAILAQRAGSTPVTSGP
Sequence of UniProt P07948 (P07948 whole entry, looked up): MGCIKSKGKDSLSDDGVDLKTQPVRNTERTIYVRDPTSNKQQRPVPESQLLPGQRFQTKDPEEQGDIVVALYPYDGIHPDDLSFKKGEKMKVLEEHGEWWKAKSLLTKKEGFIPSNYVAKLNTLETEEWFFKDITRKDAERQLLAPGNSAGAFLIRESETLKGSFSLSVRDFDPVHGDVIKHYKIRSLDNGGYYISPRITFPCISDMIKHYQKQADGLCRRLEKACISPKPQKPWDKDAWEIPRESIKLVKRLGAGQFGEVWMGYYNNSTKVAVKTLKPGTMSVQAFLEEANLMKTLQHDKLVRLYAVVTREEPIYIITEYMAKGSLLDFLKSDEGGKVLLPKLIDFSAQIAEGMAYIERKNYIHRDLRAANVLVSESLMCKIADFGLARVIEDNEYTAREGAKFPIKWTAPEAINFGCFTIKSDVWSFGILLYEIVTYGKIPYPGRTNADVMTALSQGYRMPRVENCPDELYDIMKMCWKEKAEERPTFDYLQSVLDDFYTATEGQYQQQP
Sequence of UniProt P27361 (P27361 whole entry, looked up): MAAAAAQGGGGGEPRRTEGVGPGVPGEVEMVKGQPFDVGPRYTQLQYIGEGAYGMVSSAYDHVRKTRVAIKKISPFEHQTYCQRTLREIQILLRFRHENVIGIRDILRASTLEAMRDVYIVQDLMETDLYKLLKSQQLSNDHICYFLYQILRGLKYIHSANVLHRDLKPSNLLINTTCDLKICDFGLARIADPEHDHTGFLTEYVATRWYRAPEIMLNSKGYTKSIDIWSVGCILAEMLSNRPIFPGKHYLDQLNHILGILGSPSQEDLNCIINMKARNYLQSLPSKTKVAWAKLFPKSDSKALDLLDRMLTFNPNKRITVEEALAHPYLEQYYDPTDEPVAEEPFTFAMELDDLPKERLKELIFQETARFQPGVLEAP

Target	log2 fold change [1]	log2 fold change [2]	log2 fold change [3]	log2 fold change [4]	log2 fold change [5]	log2 fold change [6]	log2 fold change [7]	log2 fold change [8]	log2 fold change [9]	log2 fold change [10]
KIF11 (UniProt P52732)	-0.014	0.012	-0.016	-0.004	-0.004	-0.004	-0.023	-0.005	-0.013	-0.033
MAP2K2 (UniProt P36507)	0.049	0.005	0.023	-0.023	-0.006	0.001	0.249	0.219	0.017	0
MAPK3 (UniProt P27361)	0	0.02	0	-0.025	0.031	0.01	0.052	0.021	0.055	0.049
MAP2K3 isoform 3 (UniProt P46734)	0.048	0.061	0.03	-0.063	0.03	-0.037	0.119	-0.006	0.129	0.03
MINDY1 isoform 3 (UniProt Q8N5J2)	0.052	-0.006	0.048	-0.031	0.245	0.053	0.056	-0.082	-0.066	-0.02
KMT2B (UniProt Q9UMN6)	-0.494	–	-0.226	–	–	–	–	-0.028	-0.015	–
MDM1 (UniProt Q8TC05)	-0.018	-0.105	-0.036	-0.066	–	-0.054	-0.041	-0.05	-0.075	-0.043
LRRIQ1 (UniProt Q96JM4)	–	0.038	–	-0.003	–	0.041	-0.003	–	–	-0.083
LRPPRC (UniProt H7C3W8)	–	-0.13	–	-0.053	–	–	-0.3	–	–	–
KRAS (UniProt P01116)	-0.112	0.033	0.069	-0.052	–	-0.036	-0.041	-0.021	-0.008	0.007
LGALS3BP (UniProt Q08380)	-0.154	0.293	0.064	0.331	–	–	-0.203	0.018	-0.171	–
KIF21A (UniProt H0YI78)	-0.064	–	0.088	–	-0.015	–	–	–	–	–
LSM11 (UniProt P83369)	0.104	0.262	0.065	-0.056	–	–	-0.044	-0.029	-0.055	–
MRPL22 (UniProt Q9NWU5)	-0.424 (active)	–	-0.074	–	–	0.006	–	–	–	-0.01
MAN2B2 (UniProt Q9Y2E5)	0.006	–	-0.019	–	-0.003	-0.035	–	-0.01	0.045	0.009
LYN isoform 2 (UniProt P07948)	-0.161	–	-0.093	–	–	0.132	–	-0.035	-0.385	0.493
MAP3K6 (UniProt O95382)	–	0.05	–	0.183	–	–	0.487	0.033	-0.008	–
KIF3C (UniProt O14782)	0.389	0.05	-0.082	-0.116	–	0.025	-0.117	0.158	0.146	-0.023
MEX3A (UniProt A1L020)	–	0.108	–	-0.108	–	-0.007	-0.29	–	–	0.168
LIMK1 (UniProt P53667)	–	0.114	–	-0.088	0.133	-0.002	0.029	0.068	-0.05	0.06
